Common to all, as to set-up: scale not given: direction of the effect not stated beside the values
Assay [1] addresses Protein translocase subunit SecA (Escherichia coli (strain K12)) (UniProt P10408). As to the kind of experiment: Assay to Identify E. coli SecA ATPase Inhibitors. The class given is functional. Particulars: 30 µM.
Assay [2] addresses T1, Ubiquitin-activating enzyme e1, putative (Leishmania donovani (strain BPK282A1)) (UniProt E9BSI1).
T1 sequence (whole entry): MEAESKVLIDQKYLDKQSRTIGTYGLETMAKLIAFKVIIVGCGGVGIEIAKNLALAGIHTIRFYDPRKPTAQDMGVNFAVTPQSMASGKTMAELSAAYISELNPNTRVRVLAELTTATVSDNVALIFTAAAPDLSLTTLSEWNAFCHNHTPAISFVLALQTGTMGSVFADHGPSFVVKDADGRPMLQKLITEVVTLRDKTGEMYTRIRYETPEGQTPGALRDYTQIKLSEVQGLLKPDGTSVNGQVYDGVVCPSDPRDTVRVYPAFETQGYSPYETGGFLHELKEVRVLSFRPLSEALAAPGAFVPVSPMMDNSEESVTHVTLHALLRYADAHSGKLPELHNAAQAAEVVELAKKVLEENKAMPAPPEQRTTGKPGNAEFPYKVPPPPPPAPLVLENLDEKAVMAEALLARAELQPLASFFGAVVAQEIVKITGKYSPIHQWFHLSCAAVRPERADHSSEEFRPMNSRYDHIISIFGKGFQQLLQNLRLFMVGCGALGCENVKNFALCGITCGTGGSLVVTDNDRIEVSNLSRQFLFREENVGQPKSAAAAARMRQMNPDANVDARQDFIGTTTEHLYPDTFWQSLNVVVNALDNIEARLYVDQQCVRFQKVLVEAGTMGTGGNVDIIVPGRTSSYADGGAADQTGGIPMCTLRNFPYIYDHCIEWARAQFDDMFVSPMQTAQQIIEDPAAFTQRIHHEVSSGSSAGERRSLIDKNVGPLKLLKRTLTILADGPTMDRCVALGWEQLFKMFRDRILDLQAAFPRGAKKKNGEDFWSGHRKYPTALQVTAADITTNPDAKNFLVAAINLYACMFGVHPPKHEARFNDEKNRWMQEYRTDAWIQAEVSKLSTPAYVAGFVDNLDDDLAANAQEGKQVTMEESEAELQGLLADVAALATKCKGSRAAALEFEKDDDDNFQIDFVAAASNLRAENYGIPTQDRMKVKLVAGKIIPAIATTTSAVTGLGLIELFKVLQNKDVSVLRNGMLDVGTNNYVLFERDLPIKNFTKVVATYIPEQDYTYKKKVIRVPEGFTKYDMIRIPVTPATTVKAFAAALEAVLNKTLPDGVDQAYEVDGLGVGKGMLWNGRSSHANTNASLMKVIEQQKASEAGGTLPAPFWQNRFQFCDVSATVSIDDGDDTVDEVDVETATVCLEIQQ
Nature of the assay: Leishmania donovani Ubiquitin Activating Enzyme (LdE1). Format: functional. Particulars: 30 µM.

In assay [3] the target is Sialic acid-binding Ig-like lectin 9 (Homo sapiens) (UniProt Q9Y336). As to the kind of experiment: Hs-Siglec9 ALPHAscreen SOP 20170721. As to conditions: 10 µM. Background: In Alpha technology, singlet oxygen from a donor bead excites a nearby acceptor bead.
For assay [4], the system named is Trypanosoma cruzi. As to the kind of experiment: Trypanosoma cruzi phosphomannomutase and mannose-1-phosphate guanylyltransferase assay. The class given is functional. Particulars: 10 µM.
The target in assay [5] is T2, Arginase-2, mitochondrial (Homo sapiens) (UniProt P78540).
T2 sequence (whole entry): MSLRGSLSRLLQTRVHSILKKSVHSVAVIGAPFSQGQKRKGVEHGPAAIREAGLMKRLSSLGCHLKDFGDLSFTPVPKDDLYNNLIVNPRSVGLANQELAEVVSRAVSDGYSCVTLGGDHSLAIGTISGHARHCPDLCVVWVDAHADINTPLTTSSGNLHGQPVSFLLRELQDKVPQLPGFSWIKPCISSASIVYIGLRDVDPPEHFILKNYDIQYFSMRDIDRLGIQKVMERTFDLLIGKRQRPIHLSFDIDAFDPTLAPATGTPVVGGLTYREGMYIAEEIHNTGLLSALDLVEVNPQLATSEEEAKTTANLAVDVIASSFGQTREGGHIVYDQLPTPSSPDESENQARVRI
Nature of the assay: in vitro enzyme assay to detect the production of urea directly proportional to the activity of Arginase II. Also: in the data most compounds retested in dose-response had high values. The class given is functional. As to conditions: 33.3 µM.

The target in assay [6] is T3, Proteasome subunit beta (Trypanosoma cruzi) (UniProt O96673).
T3 sequence (whole entry): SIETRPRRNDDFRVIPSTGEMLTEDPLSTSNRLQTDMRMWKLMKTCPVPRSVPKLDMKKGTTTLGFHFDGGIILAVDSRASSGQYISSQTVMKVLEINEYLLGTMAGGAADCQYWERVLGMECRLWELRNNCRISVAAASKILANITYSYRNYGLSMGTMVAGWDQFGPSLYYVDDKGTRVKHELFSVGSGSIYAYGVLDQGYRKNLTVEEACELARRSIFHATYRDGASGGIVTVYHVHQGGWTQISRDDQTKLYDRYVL
Nature of the assay: Trypanosoma cruzi proteasome chymotrypsin-like activity (TcProtChymo) assay. Also: in the data most compounds retested in dose-response had high values. As to conditions: 9.37 µM. The class given is functional.

The species entered for assay [7] is Homo sapiens. As to the kind of experiment: To identify inhibition of the IFN signalling (Jak-Stat) pathway via expression of an eGFP reporter gene under the control of an IFN-stimulated response element (ISRE) containing MxA promoter. The class given is functional. Particulars: 30 µM. A general note: A reporter such as luciferase makes a cellular process visible.

In assay [8] the target is T4, Tyrosyl-tRNA synthetase, putative (Trypanosoma cruzi (strain CL Brener)) (UniProt Q4DSP6).
T4 sequence (whole entry): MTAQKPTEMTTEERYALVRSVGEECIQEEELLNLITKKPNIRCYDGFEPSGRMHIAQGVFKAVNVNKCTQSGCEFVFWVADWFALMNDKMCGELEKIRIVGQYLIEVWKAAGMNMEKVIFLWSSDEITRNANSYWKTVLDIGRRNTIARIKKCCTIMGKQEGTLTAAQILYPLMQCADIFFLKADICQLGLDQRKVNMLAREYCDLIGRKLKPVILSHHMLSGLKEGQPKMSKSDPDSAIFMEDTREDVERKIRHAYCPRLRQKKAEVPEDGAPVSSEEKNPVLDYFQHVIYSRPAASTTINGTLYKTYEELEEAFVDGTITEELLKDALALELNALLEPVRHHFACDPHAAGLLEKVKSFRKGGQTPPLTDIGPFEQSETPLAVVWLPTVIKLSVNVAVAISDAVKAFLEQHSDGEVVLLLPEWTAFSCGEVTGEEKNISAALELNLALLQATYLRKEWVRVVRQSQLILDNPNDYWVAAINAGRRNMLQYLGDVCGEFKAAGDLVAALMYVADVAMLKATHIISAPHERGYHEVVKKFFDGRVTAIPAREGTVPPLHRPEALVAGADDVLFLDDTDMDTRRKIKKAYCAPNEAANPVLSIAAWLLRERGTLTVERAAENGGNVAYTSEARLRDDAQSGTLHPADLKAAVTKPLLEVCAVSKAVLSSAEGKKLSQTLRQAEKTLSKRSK
Nature of the assay: Trypanosoma cruzi tyrosyl tRNA synthetase (TcYRS) _High Tyrosine SOP. Also: in the data most compounds retested in dose-response had high values. The class given is functional. As to conditions: 30 µM.

In assay [9] the target is T4, Tyrosyl-tRNA synthetase, putative (Trypanosoma cruzi (strain CL Brener)). Nature of the assay: Trypanosoma cruzi tyrosyl tRNA synthetase (TcYRS) SOP. As to conditions: 30 µM. The class given is functional.
Assay [10] deals with Chromo domain-containing protein 1 (Saccharomyces cerevisiae (strain ATCC 204508 / S288c) (Baker's yeast)) (UniProt P32657). As to the kind of experiment: ScCHD-1 Enzyme Inhibition Assay. Also: in the data most compounds retested in dose-response had high values. Format: functional. Particulars: 30 µM.

Molecules are shown by their SMILES. For some assays here: Results with a measured potency or affinity are listed apart.

Eleven compounds from ChEMBL document CHEMBL3988442, “University of Dundee, Small-Polar-MMV Screening Library” (2021) can be followed below.

Protein translocase subunit SecA (Escherichia coli (strain K12)), sequence (P10408 whole entry): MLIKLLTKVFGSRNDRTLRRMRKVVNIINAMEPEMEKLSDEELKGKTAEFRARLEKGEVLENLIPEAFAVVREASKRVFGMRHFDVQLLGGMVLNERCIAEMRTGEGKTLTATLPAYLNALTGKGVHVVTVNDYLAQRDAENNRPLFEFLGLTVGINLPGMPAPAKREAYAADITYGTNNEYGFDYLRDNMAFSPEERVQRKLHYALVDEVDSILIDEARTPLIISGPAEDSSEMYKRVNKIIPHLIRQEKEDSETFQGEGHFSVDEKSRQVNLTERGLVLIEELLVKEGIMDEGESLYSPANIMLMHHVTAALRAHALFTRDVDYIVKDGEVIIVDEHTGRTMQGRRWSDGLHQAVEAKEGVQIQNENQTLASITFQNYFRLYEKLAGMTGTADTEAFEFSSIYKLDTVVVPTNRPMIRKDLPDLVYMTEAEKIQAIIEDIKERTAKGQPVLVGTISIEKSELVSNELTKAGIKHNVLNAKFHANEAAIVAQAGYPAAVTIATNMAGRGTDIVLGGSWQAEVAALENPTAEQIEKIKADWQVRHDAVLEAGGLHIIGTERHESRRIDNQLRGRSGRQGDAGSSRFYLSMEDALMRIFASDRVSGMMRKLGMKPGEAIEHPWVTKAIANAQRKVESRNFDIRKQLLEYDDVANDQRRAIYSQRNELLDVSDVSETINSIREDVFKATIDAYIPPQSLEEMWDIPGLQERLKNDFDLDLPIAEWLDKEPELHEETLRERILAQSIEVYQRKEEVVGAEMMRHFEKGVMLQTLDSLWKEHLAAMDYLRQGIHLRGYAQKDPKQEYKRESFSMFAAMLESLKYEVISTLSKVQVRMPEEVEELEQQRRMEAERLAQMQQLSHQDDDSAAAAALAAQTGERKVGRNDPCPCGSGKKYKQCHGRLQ
Sialic acid-binding Ig-like lectin 9 (Homo sapiens), sequence (Q9Y336 whole entry): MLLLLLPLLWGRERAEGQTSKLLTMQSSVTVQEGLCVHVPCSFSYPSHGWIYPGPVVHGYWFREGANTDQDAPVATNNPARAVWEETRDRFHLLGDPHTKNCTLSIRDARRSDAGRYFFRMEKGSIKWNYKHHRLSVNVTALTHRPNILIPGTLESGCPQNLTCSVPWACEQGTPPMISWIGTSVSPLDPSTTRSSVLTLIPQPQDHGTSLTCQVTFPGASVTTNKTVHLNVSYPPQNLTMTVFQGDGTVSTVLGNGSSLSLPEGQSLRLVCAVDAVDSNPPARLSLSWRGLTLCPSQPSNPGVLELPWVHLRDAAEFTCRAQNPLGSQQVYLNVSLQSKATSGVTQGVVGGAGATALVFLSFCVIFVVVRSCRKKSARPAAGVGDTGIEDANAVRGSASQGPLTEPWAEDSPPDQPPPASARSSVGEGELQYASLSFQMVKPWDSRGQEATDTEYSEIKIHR
Chromo domain-containing protein 1 (Saccharomyces cerevisiae (strain ATCC 204508 / S288c) (Baker's yeast)), sequence (P32657 whole entry, the tested form may be a part): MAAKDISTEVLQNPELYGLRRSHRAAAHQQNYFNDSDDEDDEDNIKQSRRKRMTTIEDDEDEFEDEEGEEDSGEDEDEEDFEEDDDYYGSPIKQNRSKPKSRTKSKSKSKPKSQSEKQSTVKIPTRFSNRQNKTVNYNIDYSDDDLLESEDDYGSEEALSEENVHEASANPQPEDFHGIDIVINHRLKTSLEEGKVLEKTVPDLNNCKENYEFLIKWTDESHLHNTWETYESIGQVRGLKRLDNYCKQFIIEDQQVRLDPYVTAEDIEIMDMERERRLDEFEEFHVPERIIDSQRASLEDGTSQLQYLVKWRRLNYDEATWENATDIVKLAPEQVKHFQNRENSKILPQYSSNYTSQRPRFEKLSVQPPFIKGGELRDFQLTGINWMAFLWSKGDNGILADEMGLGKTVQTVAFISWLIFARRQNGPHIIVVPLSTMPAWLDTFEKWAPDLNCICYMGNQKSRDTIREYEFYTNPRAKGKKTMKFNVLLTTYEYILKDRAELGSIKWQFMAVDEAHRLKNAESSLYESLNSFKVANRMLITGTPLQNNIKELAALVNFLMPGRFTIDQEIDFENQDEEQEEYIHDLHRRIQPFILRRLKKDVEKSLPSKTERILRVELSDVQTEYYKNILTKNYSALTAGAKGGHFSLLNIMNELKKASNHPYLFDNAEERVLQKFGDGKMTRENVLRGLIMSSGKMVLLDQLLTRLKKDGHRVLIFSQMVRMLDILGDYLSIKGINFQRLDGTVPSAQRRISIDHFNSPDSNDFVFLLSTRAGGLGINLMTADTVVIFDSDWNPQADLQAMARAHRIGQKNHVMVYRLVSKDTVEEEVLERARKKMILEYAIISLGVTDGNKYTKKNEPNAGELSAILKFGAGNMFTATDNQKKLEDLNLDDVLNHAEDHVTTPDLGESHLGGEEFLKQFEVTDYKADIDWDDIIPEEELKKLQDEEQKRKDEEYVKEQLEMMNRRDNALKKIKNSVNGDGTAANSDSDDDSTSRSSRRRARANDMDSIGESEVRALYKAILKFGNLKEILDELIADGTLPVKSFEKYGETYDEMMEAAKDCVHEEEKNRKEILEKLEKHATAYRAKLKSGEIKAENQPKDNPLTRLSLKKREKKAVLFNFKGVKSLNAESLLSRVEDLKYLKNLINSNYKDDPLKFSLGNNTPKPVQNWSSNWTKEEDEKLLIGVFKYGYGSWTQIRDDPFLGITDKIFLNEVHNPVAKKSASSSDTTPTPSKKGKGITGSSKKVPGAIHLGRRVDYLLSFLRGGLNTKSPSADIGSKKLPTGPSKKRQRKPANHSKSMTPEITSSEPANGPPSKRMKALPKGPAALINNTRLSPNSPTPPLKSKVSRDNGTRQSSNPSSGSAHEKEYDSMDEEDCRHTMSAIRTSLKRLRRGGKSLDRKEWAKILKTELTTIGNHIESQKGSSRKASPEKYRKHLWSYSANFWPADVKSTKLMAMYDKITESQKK

In the case of `CS(=O)(=O)NCc1cc2n(n1)CCCN(Cc1cccc(C#N)c1)C2`, the Percent Effect in assay [1] is -4.38%; in assay [2], 8.11%; in [3], 22.8%; in [4], 7.47%; in assay [5], 10.8%; in assay [6], 13%. For the same compound, the Percent Effect in assay [7] was determined as 18.6%; in assay [8], 7.98%; in assay [9], 19.5%; in [10], 88%.
As for `Cc1noc(C)c1CN(C)C(=O)NC1CCN(C2CC2)CC1`, the Percent Effect was -1.46% in assay [1]; 2.56% in assay [2]; 0.345% in assay [3]; 2.91% in [4]; -0.82% in [5]; -3.84% in assay [6]. The Percent Effect in [7] is -6.08%; in assay [8], 2.39%; in [9], 8.43%; in [10] it was 3.21%.
As to `Cc1cc(C2CCCN2Cc2ccn(C)c(=O)c2)no1` (stereo not given), the Percent Effect in [1] was -3.32%; in assay [2], -10.3%; in assay [3], 3.98%; in [4] it was 9.11%; in assay [5], 1.64%; in assay [6] it was 8.45%. In addition, the Percent Effect in [7] was 4.2%; in assay [8], 3.35%; in [9], 8.43%; in assay [10], -0.427%.
In the case of `O=C(C1CC=CC1)N1CCC2(CC1)CN(Cc1ccccn1)CCO2`, the Percent Effect is -2.34% in assay [1]; 1.3% in [2]; -0.373% in [3]; 2.63% in assay [4]; -4.86% in assay [5]; 5.74% in assay [6]. Besides, the Percent Effect in assay [7] was -19%; in assay [8] it was 1.58%; in assay [9] it was 5.13%; in [10] it was 3.73%.
Turning to `CC[C@@H]1N(Cc2ccsc2)CCC[C@]12CCC(=O)N2C`, the Percent Effect in assay [1] is -5.65%; in [2] it was 3.9%; in [3], -0.653%; in assay [4], -1.69%; in assay [5], 1.37%; in assay [6], 2.66%. In addition, the Percent Effect is 32.3% in assay [7], -0.966% in assay [8], -12.5% in assay [9] and 0.966% in assay [10].
For `Cc1cccn2cc(CC(=O)N3CCCC(n4cncn4)C3)nc12` (stereo not given), the Percent Effect in assay [1] is -0.27%; in assay [2] it was 17.9%; in assay [3], -8.4%; in [4], 6.1%; in [5], 5.74%; in [6] it was 15.6%. Besides, the Percent Effect in assay [7] is 17.2%; in [8], 3.35%; in [9], 22.9%; in [10], -6%.
As to `O=C1CC2(CCN(CC3CC3)C2)CN1c1ccc2c(c1)OCO2` (stereo not given), the Percent Effect in [1] is -2.02%; in [2], 16.9%; in assay [3], -7.72%; in assay [4] it was 1.07%; in assay [5], 25.9%; in assay [6] it was 21.6%. Further, the Percent Effect in assay [7] is -0.411%; in [8], 12.1%; in assay [9], -48.7%; in [10] it was -4.12%.
With `Cc1cnn(CC2CCCN2C(=O)c2ccc3nnc(C)n3c2)c1` (stereo not given), the Percent Effect in assay [1] is -1.55%; in [2], -5.13%; in assay [3], -9.94%; in [4], 1.03%; in assay [5] it was 2.87%; in assay [6], 4.01%. For the same compound, the Percent Effect in [7] is 8.47%; in [8], -2.39%; in [9] it was -3.61%; in assay [10] it was -5.71%.
For `c1ccc(-n2ncc(CNC3CCc4ncnn4C3)n2)cc1` (stereo not given), the Percent Effect was -1.79% in assay [1]; 10.3% in assay [2]; 0.298% in [3]; 1.03% in assay [4]; 4.51% in assay [5]; 3.16% in assay [6]. For the same compound, the Percent Effect in assay [7] came to 10%; in assay [8], 1.44%; in [9], 8.43%; in assay [10], 1.52%.
For the compound `O=C(Cc1cccnc1)N1CCC(OCc2ccccc2)CC1`, the Percent Effect in assay [1] was -7.08%; in assay [2] it was -8.11%; in [3], 3%; in assay [4], -2.42%; in assay [5], -0.35%; in [6], 13.2%. In addition, the Percent Effect was 24.2% in assay [7], 6.92% in assay [8], 19.5% in [9] and 101% in assay [10].
Take `CCc1nc(CN2CCCN(C(=O)c3c(C)noc3C)CC2)cs1`: the Percent Effect is -2.47% in assay [1]; 10.3% in assay [2]; -1.6% in [3]; 0.0939% in [4]; 2.87% in [5]; 8.11% in assay [6]. The Percent Effect in [7] was 13.8%; in assay [8] it was 3.35%; in [9], 8.43%; in assay [10], -3.62%.
